From PubChem
HIF act – HIF pathway transcriptional activation; U2OS HRE-luciferase reporter, luminescence; normalized: DMSO 0%, desferrioxamine 100%; actives 0.32% (n = 300,000); activation, % at 7.5 µM (by protocol);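 active = mean activation of at least 10% of the iron chelator positive control signal, with at least half of replicates also reaching 10%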
HSF1 inhib – HSF1 inhibition; NIH3T3-HGL HSE-luciferase, MG132-induced, luminescence 8 h; stronger effect = lower value; activity change, negative = inhibition, % at 7.5 µM (by protocol); actives 0.77% (n = 300,000);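 active = more than half of replicate wells show activity change below -50%, luminescence cut by over half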;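 also: luciferase reports HSF-1 transcriptional activity via heat shock element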
ARNT-TACC3 inh – ARNT/TACC3 interaction disruption; inhibition, % at 9.99 µM; actives 0.66% (n = 390,000); Q9Y6A5; AID 623870; AlphaScreen His-ARNT PAS-B/GST-TACC3 binding, luminescence; TACC3 fragment carries E629A point mutation;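 active = mean inhibition of replicates at least 50% and at least half of replicates each reaching 50%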
HSF-1 act – increases HSF-1 driven luciferase reporter signal; activation, % at 9 µM; NIH3T3-HGL HSF-1 luciferase reporter, MG132, 8 h; 100% = twice DMSO control signal; actives 1.7% (n = 300,000);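 active = mean replicate activation of at least 50% with a set share of replicates each reaching 50%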
HSP90 refold inh – HSP90 refolding inhibition in rabbit reticulocyte lysate; inhibition, % at 5.6 µM; AID 1789; actives 0.91% (n = 290,000); luciferase refolding luminescence, 3 h;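 active = inhibition above the screen-wide mean plus 3 SD, computed separately per campaign, cut at about 16% in these data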;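 also: inhibitors lower the luminescence because luciferase stays unfolded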
HSP90 confirm – confirmation of HSP90 inhibitors; rabbit reticulocyte lysate, luciferase refolding luminescence, 3 h; actives 64% (n = 2,300); inhibition, % at 5.9 µM; shares compounds with HSP90 refold inh; AID 1846; in the data active = inhibition above about 18%
FLuc counter – blocks native firefly luciferase in HSP90 counter-screen; actives 48% (n = 2,300); shares compounds with HSP90 refold inh; AID 1847; purified native firefly luciferase, luminescence; inhibition, % at 5.9 µM;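 active = inhibition above the mean inhibition of all tested sample wells plus 3 SD, cut at about 10% in these data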
Target sequence (P08659 whole entry, looked up): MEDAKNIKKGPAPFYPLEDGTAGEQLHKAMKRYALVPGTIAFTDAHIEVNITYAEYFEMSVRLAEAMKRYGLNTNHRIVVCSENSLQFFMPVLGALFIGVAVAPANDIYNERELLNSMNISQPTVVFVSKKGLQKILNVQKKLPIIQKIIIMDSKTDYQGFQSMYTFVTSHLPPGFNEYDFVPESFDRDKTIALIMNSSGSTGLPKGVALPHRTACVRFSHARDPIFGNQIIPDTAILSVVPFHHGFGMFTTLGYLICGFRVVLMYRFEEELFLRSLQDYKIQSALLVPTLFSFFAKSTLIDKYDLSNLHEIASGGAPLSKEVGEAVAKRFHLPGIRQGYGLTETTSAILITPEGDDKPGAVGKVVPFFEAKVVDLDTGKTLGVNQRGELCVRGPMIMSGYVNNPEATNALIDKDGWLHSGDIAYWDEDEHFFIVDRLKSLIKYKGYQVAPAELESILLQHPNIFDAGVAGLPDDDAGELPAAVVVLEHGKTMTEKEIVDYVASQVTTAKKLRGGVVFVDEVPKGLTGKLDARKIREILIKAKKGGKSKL
Each line names hits and unclear results; the compound was inactive in the other large screens (follow-up assays come after a bar, where shown). An excerpt weighted towards active compounds, which were near 3.1% of everything screened.

CCc1ccc(Nc2n[n+](-c3ccccc3)c(-c3ccc(N(CC)CC)cc3)s2)cc1	HSP90 refold inh 20.1 | HSP90 confirm 45.8 | FLuc counter inactive
O=C(/C=C/c1ccccc1)Nc1cc(NC(=O)/C=C/c2ccccc2)cc(C(=O)O)c1	HSP90 refold inh 32.2 | HSP90 confirm 41.0 | FLuc counter 9.6
Cc1c(O)ccc(/C=N/Nc2ncccc2[N+](=O)[O-])c1O	HSF-1 act 54.9, HSP90 refold inh 21.4 | HSP90 confirm 28.5 | FLuc counter 28.0
CC=Cc1ccc2n(c1=O)C[C@@H]1[C@@H](CO)[C@H](C(=O)N[C@@H](C)c3ccccc3)[C@H]2N1Cc1cccnc1 (mixture of isomers)	none (no result: HIF act, HSF1 inhib, HSF-1 act, HSP90 refold inh)
COc1ccc2oc(C(=O)Nc3ccccn3)c(C)c2c1	HSP90 refold inh 24.7 | HSP90 confirm 46.3 | FLuc counter 33.9
CC(=O)c1sc(NC(=O)c2ccc(Cl)cc2)nc1C	HSP90 refold inh 42 | HSP90 confirm 25 | FLuc counter inactive
Cn1c2ccccc2c(=O)c2ccc(C#CC3(O)CCCCC3)cc21	HSF1 inhib -64.8, HSP90 refold inh 59.1 | HSP90 confirm 66.4 | FLuc counter 65.0
CC(C)N(C[C@H]1N[C@@H](CO)[C@H]1c1ccccc1)C(=O)c1ccccc1	none (no result: HIF act, HSF1 inhib, HSF-1 act, HSP90 refold inh)
Cc1noc(C(=O)Nc2ccc(Cl)cc2)c1Cl	HSP90 refold inh 25.3 (no result: ARNT-TACC3 inh) | HSP90 confirm inactive | FLuc counter inactive
CC1CCc2nc(NC(=O)c3ccco3)sc2C1 (stereo not drawn)	HSP90 refold inh 54 | HSP90 confirm 82 | FLuc counter 77
COCCNC(=O)C[C@H]1CC[C@H](NC(=O)NC2CCCC2)[C@@H](CO)O1	none (no result: HIF act, HSF1 inhib, HSF-1 act, HSP90 refold inh)
O=[N+]([O-])c1cccnc1N/N=C/c1ccccc1O	HIF act 20.7, HSP90 refold inh 21.8 | HSP90 confirm inactive | FLuc counter inactive
COc1cccc(-c2ccc3c(c2)O[C@@H](CN(C)Cc2ccncc2)[C@@H](C)CN([C@H](C)CO)S3(=O)=O)c1	none (no result: HIF act, HSF1 inhib, HSF-1 act, HSP90 refold inh)
Cc1noc(C)c1NC(=O)Nc1ccc2c(c1)C(=O)N([C@H](C)CO)C[C@H](C)[C@@H](CN(C)C(=O)Nc1ccccc1)OCCCC[C@@H](C)O2	none (no result: HIF act, HSF1 inhib, HSF-1 act, HSP90 refold inh)
C[C@H](O)C#Cc1cnc2c(c1)C(=O)N([C@H](C)CO)C[C@H](C)[C@@H](CN(C)C(=O)c1ccc(F)cc1)O2	none (no result: HIF act, HSF1 inhib, HSF-1 act, HSP90 refold inh)
c1ccc2nc(-c3nc4ccccc4o3)ccc2c1	HSP90 refold inh 32 | HSP90 confirm 81 | FLuc counter 76
O=C(C[C@@H]1CC[C@H](NC(=O)NC2CCCCC2)[C@H](CO)O1)NCc1ccc(Cl)cc1	none (no result: HIF act, HSF1 inhib, HSF-1 act, HSP90 refold inh)
CCC(C)c1ccc(NC(=O)c2cccs2)cc1 (stereo not drawn)	HSF-1 act inconclusive, HSP90 refold inh 17 | HSP90 confirm 24 | FLuc counter inactive
Cc1nc(-c2noc(-c3ccccc3Cl)n2)c(C(F)(F)F)o1	none
CC1=CC(=C2C(=O)c3ccccc3C2=O)C=C(C)N1Cc1ccco1	none
CC(C)(C)c1nc2ccccc2c2nnc(SCC(=O)NCc3ccco3)n12	none
C=CCNC(=O)[C@@H]1[C@H]2C(=O)O[C@H](c3ccccc3)[C@H](c3ccccc3)N2[C@H](c2ccc(OCCO)cc2)[C@@]12C(=O)Nc1ccc(C#CCNC(N)=O)cc12	none (no result: HIF act, HSF1 inhib, HSF-1 act, HSP90 refold inh)
O=C(C1CCCC1)N1C[C@H]2[C@@H](c3ccccc31)[C@H](CO)N2C(=O)c1cccnc1	none (no result: HIF act, HSF1 inhib, HSF-1 act, HSP90 refold inh)
COc1ccc(-c2nsc3c(N4CCCCC4)ncnc23)cc1	HSF1 inhib -80, HSP90 refold inh 61 | HSP90 confirm 82 | FLuc counter 63
CCC(=O)N1[C@@H](CO)[C@@H](c2ccc(-c3ccccc3)cc2)[C@@H]1CN(C)C(C)=O	none (no result: HIF act, HSF1 inhib, HSF-1 act, HSP90 refold inh)
CC(C)NC(=O)N1[C@H](CO)[C@@H](c2ccccc2)[C@H]1CNC(=O)CN(C)C	none (no result: HIF act, HSF1 inhib, HSF-1 act, HSP90 refold inh)
O=C(O)c1cccc(NC(=S)NC(NC(=O)c2cccc([N+](=O)[O-])c2)C(Cl)(Cl)Cl)c1 (stereo not drawn)	HSP90 refold inh 29.3 | HSP90 confirm 74.6 | FLuc counter inactive
Cc1nc(-c2noc(-c3cccc(Cl)c3)n2)c(C(F)(F)F)o1	HSP90 refold inh 21.4 | HSP90 confirm inactive | FLuc counter inactive
Cc1cc(C(=O)COc2ccc3ccc(=O)oc3c2)c(C)n1Cc1cccs1	none
CC(C)(C)c1ccc(C(=O)Nc2cnccn2)cc1	HSP90 refold inh 17.5 | HSP90 confirm 50.3 | FLuc counter 37.4
CC(=O)N(Cc1ccc(F)cc1)C1=C(NCCc2ccccc2)C(=O)c2ccccc2C1=O	HSP90 refold inh 47.6 | HSP90 confirm inactive | FLuc counter inactive
Cc1cc(C)c(C#N)c(Nc2ccc(F)cc2)n1	none
C[C@H](CO)N1C[C@H](C)[C@H](CN(C)Cc2ccc(C(F)(F)F)cc2)Oc2ccc(NS(=O)(=O)c3ccc(Cl)cc3)cc2CC1=O	none (no result: HIF act, HSF1 inhib, HSF-1 act, HSP90 refold inh)
CN(C)c1ccc(-c2nc3cc(N)ccc3o2)cc1	HSP90 refold inh 29.5 | HSP90 confirm 55.0 | FLuc counter 51.5
c1ccc(Nc2ccccn2)nc1	HSP90 refold inh 24.6 (no result: HIF act, HSF1 inhib, HSF-1 act) | HSP90 confirm inactive | FLuc counter inactive
N/C(=N\OC(=O)/C=C/c1ccccc1Cl)c1ccccn1	HSP90 refold inh 28 (no result: ARNT-TACC3 inh) | HSP90 confirm 55 | FLuc counter 57
CC(=O)N(CN1C(=O)c2ccccc2C1=O)c1cccc(C)c1	none
CCc1nnc(NC(=O)CSc2nc3c(cc2C#N)CCCC3)s1	HSP90 refold inh 25 (no result: ARNT-TACC3 inh) | HSP90 confirm inactive | FLuc counter inactive
Cc1ccc(C(=O)O/N=C(\N)c2ccccn2)cc1C	HSF1 inhib -74, HSP90 refold inh 61 | HSP90 confirm 71 | FLuc counter 84
C[C@@H](NC(=O)C[C@H]1CC[C@H]2[C@@H](COC[C@H](O)CN2Cc2cc(F)ccc2F)O1)c1ccccc1	none (no result: HIF act, HSF1 inhib, HSF-1 act, HSP90 refold inh)
COc1ccc(-c2nc(-c3cccs3)no2)cc1	HSP90 refold inh 33.1 | HSP90 confirm 87.4 | FLuc counter 80.8
CC(=O)c1ccc(OCc2cc(C(=O)N(C)C(C)c3ccon3)no2)cc1 (stereo not drawn)	none
c1csc(CNc2ccc3c(c2)OCCO3)c1	HSP90 refold inh 31.1 (no result: HIF act, HSF1 inhib, HSF-1 act) | HSP90 confirm 21.5 | FLuc counter 14.9
O=C(O)/C=C/c1cnn(-c2ccccc2)c1	HIF act inconclusive, HSP90 refold inh 53.3 | HSP90 confirm 59.4 | FLuc counter 38.0
CCOC(=O)c1csc(NC(=O)c2ccc(S(=O)(=O)N(C)C)cc2)n1	HSP90 refold inh 24.6 | HSP90 confirm 37.3 | FLuc counter inactive
CCC(C(=O)NC(C)(C)C)N(Cc1ccccc1Cl)C(=O)c1snc(C(N)=O)c1N (stereo not drawn)	none
COc1ccc2c(c1)c(C(=O)CN1CCN(c3ccccc3)CC1)c(C)n2C	none (no result: ARNT-TACC3 inh)
CO[C@@H]1CN(C)C(=O)c2cc(NC(=O)C3CC3)ccc2OC[C@H](C)N(CC2CCCC2)C[C@@H]1C	none (no result: HIF act, HSF1 inhib, HSF-1 act, HSP90 refold inh)
